About 83,000 compounds went through this panel and 20% of them were active in at least one assay; those are over-represented in the sample as a whole.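 A percent growth of 40 corresponds to 60% growth inhibition; 0 means no net growth; -100 means all cells died. Active threshold: below 10.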 Activity calls are given as the source filed them.

The assay relates to HCT-15 colon. In words: NCI-60 one-dose screen, 48 h (100 = growth as untreated, 0 = no growth, -100 = all killed). Conditions: 10 µM unless noted.
As to `COc1cc(OC)cc(C2=C3CC[C@@H]4[C@H](CC[C@]5(C)C(=O)CC[C@@H]45)C3=CC3C(O)c4cccnc4N4C(=O)COC234)c1` (some centres not stated), the growth is 100% (inactive).

For the compound `CC(=O)Cc1nsc(NC(=O)c2cc(-c3cc(Cl)cc(Cl)c3)oc2C)n1`, the growth was 99.4% (inactive).

Regarding `CCOC(=O)c1cn2ncnc(Oc3ccc(NC(=O)NC4CCCCC4)c(Cl)c3)c2c1C`, the growth is 69.4% (inactive).

Consider `Cc1nnc(NC(=O)c2nc(S(=O)(=O)Cc3ccc(F)cc3)ncc2Cl)s1`, for which the growth was 11.1% (inactive).

Turning to `C#CCOc1ccc2ncnc(Nc3ccc(NC(=O)CCl)cc3)c2c1`, the growth was -32.4% (active).

Take `CCOC(=O)C#Cc1c(C(=O)OCC)nnn1[C@@H]1O[C@H](CO)[C@H]2OC3(CCCCC3)O[C@H]21`: the growth was -38.8% (active).

Regarding `C/C(=N/O)c1ccc(F)cc1`, the growth is 11.5% (inactive).

In the case of `CCOC(=O)Cn1c(O)c(N=Nc2ccc(S(N)(=O)=O)cc2)c2cc(Br)ccc21`, the growth is 85.4% (inactive).

As to `Cc1nc(N2CCOCC2)sc1S(N)(=O)=O`, the growth is 105% (inactive).

Turning to `COc1ccc(OC)c(C(=O)/C=C/c2cc3c(c(OC)c2OC)OCO3)c1`, the growth was 47.3% (inactive).

In the case of `O=c1oc2ccccc2cc1C1=NN=C(SCc2ccccc2)SC1`, the growth is 101% (inactive).

As for `COc1ccc(C(=S)N2CCN(c3ccccc3Cl)CC2)cc1OC`, the growth was 95.2% (inactive).

Turning to `Cc1ccc(/C=C2\CN(C(=O)OC(C)(C)C)C/C(=C\c3ccc(C)cc3)C2=O)cc1`, the growth is 1.94% (active).

`O=C(Nc1nn(-c2ccc(Cl)cc2Cl)nc1-c1ccccc1)c1ccccc1`: the growth is 97.1% (inactive).

`CCN(CC)c1ccc(/C=C/C(=O)c2ccc(Nc3nc(Nc4ccccc4)nc(Nc4ccccc4)n3)cc2)cc1`: the growth was 32.4% (inactive).

In the case of `COC(=O)[C@H]1CCCN1C[C@@H](O)CN1C(=O)/C(=C\c2cc(OC)c(OC)c(OC)c2)c2ccccc21`, the growth is 98% (inactive).

Take `CN(C)c1ccc(Nc2cc(-c3cccc(OC(F)(F)F)c3)nc3ccc(N4CCCC4)cc23)cc1`: the growth was -45.5% (active).

In the case of `O=C(Nc1cc(Cl)ccc1O)c1ccc(Nc2ccnc(C(F)(F)F)c2)cc1`, the growth was 30.9% (inactive).

For `COc1cc(OC)c2sc(-c3ccc(-n4cncc4-c4ccc(OC)c(OC)c4)cc3)nc2c1`, the growth is 17.8% (inactive).

In the case of `O=C1c2cccnc2C(=O)c2c1c(C(=O)NCCCN1CCCCC1)c1ccccn21`, the growth is -71.8% (active).

For `CCOC(=O)c1ccc2[nH]c(O)c(C(=Nc3ccc(N(C)C(=O)CN4CCN(C)CC4)cc3)c3ccccc3)c2c1`, the growth was -23.6% (active).

`CCN1C(=O)N(CC)C2C1NN=c1s/c(=C\c3cccc([N+](=O)[O-])c3)c(=O)n12` (configuration not stated): the growth was 11.6% (inactive).

Take `CC1=C(Nc2ccc(N3CCN(C)CC3)cc2)C(=O)c2cncnc2C1=O`: the growth was 94.2% (inactive).

With `O=C1Nc2ccc(Br)cc2/C1=N/c1n[nH]c(=S)s1`, the growth is 99.1% (inactive).

On to `CCN(c1ccc(Cl)cc1)c1nc(-c2ccc([N+](=O)[O-])cc2)cs1`, for which the growth is 98.1% (inactive).

For the compound `C=C(C)[C@@H]1CC[C@]2(C)[C@H](CC=C3[C@@H]4[C@H](C)[C@@H](C)CC[C@]4(CO)CC[C@]32C)[C@@]1(C)CCCN`, the growth is -39.1% (active).

As for `O=C(/C=C(/C=C/c1cccc2[nH]ccc12)OB(F)F)/C=C/c1cccc2[nH]ccc12`, the growth is -58.4% (active).

With `CCN1CC(=O)N(/N=C2\C(=O)Nc3ccccc32)C1=S`, the growth was 95.1% (inactive).

`CCN1CCN(c2cc(C(=O)Nc3nc(-c4cc(OC)c(OC)c(OC)c4)cs3)cc(C(F)(F)F)c2)CC1`: the growth was 36.4% (inactive).

Consider `COc1ccc(-c2nc(/C=C3\SC(=NCc4ccccc4)NC3=O)c3ccccn23)cc1`, for which the growth was 0.0387% (active).

Turning to `CCOC(=O)C(=Cc1cccc(Br)c1)C(=O)OCC`, the growth is 15.1% (inactive).

`N#CC1=C(N)Oc2c(sc3c(F)cccc23)C1c1ccc(F)cc1` (configuration not stated): the growth was 26% (inactive).

Turning to `CCOc1nc(-c2ccccc2)cc2c(O)c(C(=O)NN)[nH]c(=O)c12`, the growth was 106% (inactive).

Take `O=C1c2cccc(NCCN=Cc3cc(O)ccc3O)c2C(=O)c2c(NCCN=Cc3cc(O)ccc3O)cccc21`: the growth is 23.2% (inactive).

Regarding `C=CCn1cc(-c2nc3ccccc3s2)c2cc(-c3ccc4c5c(cccc35)C(=O)N(N)C4=O)ccc21`, the growth was 98% (inactive).

In the case of `CCOC(=O)CNP(=O)(OC[C@@H](Cc1ccccc1)NC(=O)c1cc2ccccc2s1)Oc1ccccc1` (some centres not stated), the growth is 43.5% (inactive).

As to `CCC(=C(c1ccc(OCCN2CCCC2)cc1)c1ccc(OCCN2CCCC2)cc1)c1ccc(Cl)cc1`, the growth was -70.5% (active).

The values are drawn from PubChem BioAssay (NCI).
